Assay outcomes (PubChem BioAssay)
Compounds with a hit are over-represented: about 10% of the library has one in this group of screens.
GPT2 inh: blocks human glutamate pyruvate transaminase 2; Recombinant GPT2, coupled pyruvate oxidase/HRP Amplex Red fluorescence; Q8TD30; 0.25% of 100,000 active; AID 1671188; Potency, µM (top dose mostly 57.7 µM), without a hit: at the highest dose activity change, negative = inhibition, most hits filed as inhibitors; also: nearly all actives have a fitted effect of over 60% in size
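Inhibition is scored from Amplex Red fluorescence generated when pyruvate oxidase and HRP act on pyruvate released by GPT2. Reactions contain 10ng/uL enzyme, 250uM a-KG and 2mM L-alanine and run 30 min at room temperature.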
NIH3T3 tox: cytotoxic compounds in NIH 3T3 cells. 4.3% of 94,000 active. NIH 3T3 viability, CellTiter-Glo ATP luminescence, 48-72 h. AID 1345082. Potency, µM (titrated, usually from 96.7 µM), for inactives: at the top dose activity change, negative = cytotoxicity, hits mostly inhibitors; also: nearly all actives have a fitted effect of over 55% in size
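Viability of NIH 3T3 cells after 48 or 72 hr compound treatment at 37 °C was assessed by CellTiter-Glo, with luminescence imaged following a 10 min room-temperature step.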
NPR1 antag: antagonists of human natriuretic peptide receptor Npr1; HEK293 hNpr1 GloSensor cGMP, ANP-stimulated luminescence; 1.6% of 76,000 active; P16066; Potency, µM (highest dose often 46.3 µM), for the others: at the highest dose activity change, negative = inhibition, usual class: inhibitors; AID 1347048; calls by dose curve; also: nearly all actives have a fitted effect of over 60% in size
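HEK293 cells stably expressing human Npr1 and cGMP GloSensor pGS-40F, loaded 2 h with 2% GloSensor reagent, given compound 30 min at room temperature. Luminescence read before and 20 min after 0.1 nM hNppA.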
Luciferase inh: inhibitors of firefly (Photinus pyralis) luciferase; Potency, µM (top dose mostly 115 µM), hits mostly inhibitors; 2.5% of 76,000 active; purified P. pyralis luciferase, luminescence, biochemical; also: nearly all actives have a fitted effect of over 65% in size
Target sequence (P08659 whole entry, looked up): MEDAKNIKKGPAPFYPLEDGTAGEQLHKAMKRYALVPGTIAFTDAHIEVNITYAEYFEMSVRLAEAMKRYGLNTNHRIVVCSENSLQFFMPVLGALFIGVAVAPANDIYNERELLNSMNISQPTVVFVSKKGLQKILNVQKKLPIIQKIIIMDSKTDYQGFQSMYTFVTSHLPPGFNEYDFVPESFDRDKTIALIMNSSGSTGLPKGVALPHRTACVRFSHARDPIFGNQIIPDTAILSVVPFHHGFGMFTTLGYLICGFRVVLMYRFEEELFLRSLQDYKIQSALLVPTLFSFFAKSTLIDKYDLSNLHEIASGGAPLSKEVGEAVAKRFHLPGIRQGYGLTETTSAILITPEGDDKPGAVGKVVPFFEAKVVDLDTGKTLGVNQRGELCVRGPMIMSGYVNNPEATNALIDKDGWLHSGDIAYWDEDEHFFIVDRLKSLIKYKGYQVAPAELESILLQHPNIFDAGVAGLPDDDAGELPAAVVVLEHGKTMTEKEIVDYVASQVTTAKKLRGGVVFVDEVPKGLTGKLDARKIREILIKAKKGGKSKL
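Purified 10nM P. pyralis luciferase with 10uM D-luciferin and 10uM ATP in 50mM Tris acetate pH 7.5, 10mM Mg acetate, 0.01% Tween-20, 0.05% BSA. qHTS titration; luminescence read by CCD imager.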
HEK293 tox: cytotoxic compounds in HEK 293 cells; HEK 293 viability, ATP luminescence (CellTiter-Glo), 48-72 h; 6.6% of 94,000 active; Potency, µM (titrated, usually from 115 µM), for inactives: top-dose activity change, negative = cytotoxicity, actives largely listed as inhibitors; also: nearly all actives have a fitted effect of over 60% in size
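Viability of HEK 293 cells, plated at 250 cells/well, was judged by cellular ATP after compound treatment for 48 or 72 hr. Luminescence was imaged 10 min after CellTiter-Glo addition at room temperature.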
* hit, by the source's call; i = inactive; ? = inconclusive; · = no result given; ! = repeats disagree; [ ] = another dose, or the depositor's remark. Unless noted, calls follow the shape of the dose curve; as a rule, active = well fitted curve in the direction sought with a large enough effect; inconclusive = small, poorly fitted or top-dose-only effect, or another doubt; inactive = no such curve, though single readings can be large; an effect the other way counts as inactive or inconclusive. % is scaled to controls: 0 for no effect and ±100 for the full control effect; potency is read from the fitted curve at half-maximal effect.

SMILES	GPT2 inh	NIH3T3 tox	NPR1 antag	Luciferase inh	HEK293 tox
Cc1nn2c(c1-c1ccccc1Oc1ccccc1)N(Cc1ccc(OCC(=O)O)cc1)CCC2	-11.8%	?	-3.7%	i	i
CCn1c2c(c(=O)n1-c1ccccc1)CCN(C(=O)C1CCC1)C2	-3.5%[88.5 µM]	?	-21.7%[70.6 µM]	i	-7.7%[172 µM]
Cc1ccc(CNC(=O)N2CCC(N3C(=O)C4(CCCCC4)C3c3ccncc3)CC2)cc1 (centres undefined)	i	-24.5%	2.9%	i	-26.8%
O=C(Nc1ccc(Cl)cc1)C1=NO[C@@H]2CN(c3ccccn3)C[C@H]12	-11.0%[88.5 µM]	-20.5%[138 µM]	2.6%[70.6 µM]	i	?
CNC(=O)CCn1ncc2cc(OCc3ccccc3-c3cnc(OC)nc3)ccc21	i	-24.1%[138 µM]	-2.3%[70.6 µM]	?	?
O=C(c1nc(-c2ccc(Cl)cc2Cl)c2ccccn12)N1CCOCC1	-3.7%	-29.4%	·	·	?
COc1cccc(CNC(=O)C2CCCN2C(=O)c2cccc(-c3ccccn3)c2)c1 (centres undefined)	-6.4%	-9.8%	·	·	i
Cc1ccccc1-c1cc2c(ccn2C)c(C(=O)NCCc2cnc[nH]2)n1	-18.1%[88.5 µM]	?	-18.0%[70.6 µM]	i	?
Cn1ncc2c(C(=O)NCc3cccc(F)c3)cc(-c3ccccc3F)nc21	·	?	·	·	44.7µM*
CCOCCNC(=O)CNC(=O)c1ccc(-c2cccc(C(F)(F)F)c2)cc1	-12.4%	?	·	·	?
COc1ccc(-c2noc([C@@H]3CCCN3C(=O)c3ccc(F)c(Cl)c3)n2)cc1OC	4.7%	?	2.9%	i	39.8µM*
Cc1cnc(CC2CCN(C(=O)C(C)C)C2)n1C1CC1 (centres undefined)	-25.4%	-14.1%	5.5%	i	-16.3%
O=C1NC(=NC2CCCCC2)C2(CCCN(Cc3ccccc3)C2)N1c1cc(F)cc(F)c1 (centres undefined)	i	35.5µM*	·	·	?
O=C(NCc1ccncc1)c1cc(C2CC2)nc2c1c(C1CCCN1)nn2-c1ccccc1 (centres undefined)	0.5%	20µM*	·	·	44.7µM*
CN1CCOc2c(C(=O)NCc3cccnc3)cc(-c3ccc(N4CCOCC4)cc3)cc21	-2.4%	-28.9%	5.5%	i	?
Cc1nc(CN2CC3(CCN(C)C3)c3cc(C(=O)NCc4ccccc4)ccc32)cs1 (centres undefined)	i	?	-7.3%[70.6 µM]	i	112µM*
O=C(NCc1ccc(F)cc1)c1nn(CCOc2ccccc2)c2c1CNCC2	i	?	·	·	39.8µM*
CC1(c2ccccc2)N(Cc2ccccc2C#N)C(=O)OC12CCN(C(=O)COc1ccccc1)CC2 (centres undefined)	-11.5%	-26.1%	-3.2%	i	?
C[C@H]1CCCN1C(=O)c1nnc(COc2ccc3cccnc3c2)n1-c1cccnc1	-4.2%[88.5 µM]	?	4.7%[70.6 µM]	i	-16.2%[172 µM]
COc1cccc([S+](=O)([O-])NC2CCN(c3ccc4nnc(-c5ccccc5)n4n3)CC2)c1	·	14.1µM*	·	·	25.1µM*
COCCn1c2c(c(=O)n1-c1ccccc1)CCN(C(=O)c1nc3ccccc3[nH]1)C2	-9.2%[88.5 µM]	89.1µM*	-9.8%[70.6 µM]	i	-9.0%[172 µM]
O=C(O)c1ccc(CN2CCOC[C@H]2c2ncc(-c3ccc(Cl)s3)[nH]2)cc1	2.7%[88.5 µM]	-3.8%[174 µM]	2.2%[70.6 µM]	i	-8.6%[172 µM]
Cc1cccc(-c2cccc(CN3CCC(NC(=O)Cc4ccccn4)CC3)c2)c1	i	44.7µM*	·	·	?
Cn1cc(CN2CCOc3cc([S+](=O)([O-])Nc4cccnc4)ccc3C2)cn1	-0.3%[88.5 µM]	100µM*	6.2%[70.6 µM]	i	2.9%[172 µM]
FC(F)(F)c1cccc(-c2cc(-c3ccncc3)c3cncn3c2)c1	?	35.5µM*	-19.2%[70.6 µM]	i	?
SMILES	GPT2 inh	NIH3T3 tox	NPR1 antag	Luciferase inh	HEK293 tox
COc1cccc(-c2ccc(C(=O)N3CCC(NC(=O)Nc4ccc(Cl)cc4)CC3)cc2)c1	i	28.2µM*	·	·	10µM*
O=C(CC1CCCN(c2cnn(CC3CC3)c(=O)c2)C1)NCCc1c[nH]c2ccccc12 (centres undefined)	i	?	-1.3%	i	79.4µM*
OCC1(CC2CC2)CCCN(Cc2cccc(OCc3ccccn3)c2)C1 (centres undefined)	-0.8%	-21.1%	-1.4%	i	?
O=S(=O)(NCCc1noc(-c2ccccc2)n1)c1ccc(Cl)cc1	-13.9%	28.2µM*	?	i	39.8µM*
COCc1nc(-c2nc3c([nH]2)CC(c2ccc(Cl)cc2)CNC3=O)no1 (centres undefined)	-14.3%	-24.0%	3.8%	i	-24.5%
NCCn1cc(C(=O)N2CCCC(c3[nH]ncc3Cc3ccccc3)C2)nn1 (centres undefined)	i	-6.7%	-0.2%	i	?
COC[C@H]1CCCN1Cc1cn(Cc2ccccc2)nc1-c1cc2ccccc2o1	-1.1%	?	-12.3%	?	?
OCC1CN(C2CCC2)CC12CCN(Cc1cc(F)ccc1F)CC2 (centres undefined)	-13.1%	?	-4.6%	i	39.8µM*
COc1ccc(NC(=O)c2cc3n(n2)CC(c2ccc4c(c2)OCO4)OC3)cc1 (centres undefined)	i	?	11.2µM*	?	44.7µM*
COc1ccc(-c2nc(C)nc3c2CCN(Cc2cccc4ccccc24)CC3)cc1	i	?	2.6%	i	39.8µM*
Cc1ccc2nc(CO[C@H]3CN(C(=O)C4CC4)C[C@H]3F)[nH]c2c1	?	-16.5%[138 µM]	-14.5%[70.6 µM]	28.2µM*	-7.5%[172 µM]
CN1CCCN(C(=O)C2CCCC2)c2ccccc21	i	?	-5.3%	i	89.1µM*
Fc1ccc(Nc2cc3c(cn2)CN(Cc2ccncc2)CCN3)cc1Cl	0.6%[88.5 µM]	20µM*	17.8µM*	?	31.6µM*
COc1cc2c(cc1OC)CN(C(=O)C[C@@H]1CCNC[C@@H]1Cc1cc(-c3ccccc3)on1)CC2	2.7%	?	3.7%	i	79.4µM*
COc1ccc(F)cc1-c1cccc(COc2ccc3c(cnn3CC[S+](C)(=O)[O-])c2)c1	-20.2%	?	?	i	?
COc1ccc2ccc(OCc3nc(C(=O)N(C)CC4CCCO4)co3)cc2c1 (centres undefined)	i	?	-28.0%	?	?
O=C(Nc1cccc(-c2nnc3n2CCCC3)c1)c1cc(-c2ccccc2)n[nH]1	i	-3.5%	?	2.24µM*	28.2µM*
CC(=O)c1ccc(NC(=O)Cn2c(-c3ccc(Cl)cc3)nc(C)cc2=O)cc1	i	?	-17.0%	i	44.7µM*
Clc1ccc(-c2nnc([C@H]3CCN(Cc4ccco4)C3)o2)cc1	-6.2%[88.5 µM]	-36.9%[174 µM]	-6.4%[70.6 µM]	44.7µM*	-21.3%[172 µM]
O=C(NCc1cccc(C(F)(F)F)c1)C1CCCN(Cc2cccc(-c3ccc(F)cc3F)c2)C1 (centres undefined)	-4.7%	?	·	·	35.5µM*
CN(C)CCNc1cc2c(cn1)NCCN(Cc1ccccc1)C2	?	?	-1.3%[70.6 µM]	i	?
